Active and inactive are the calls of the source. Unless noted, how the calls were made is not given here.
Experiments:
[1] = system: Hepatitis C virus NS3 helicase; assay: blockers of NS3h binding to ssDNA – biochemical, fluorescence polarization, LOPAC1280 library, primary screen (AID 687035; in the data active means inhibition above about 37%); conditions: Purified HCV NS3 helicase, Cy5-dT15 ssDNA binding fluorescence polarization; stronger effect = higher value; concentration not given here
[2] = compounds altering Cy5-DNA-NS3h complex signal – biochemical, LOPAC1280, artefact control for HCV NS3 helicase inhibitor project (AID 687037); conditions: Cy5-DNA-NS3h complex fluorescence interference counterscreen
[3] = Wnt pathway potentiators raising nuclear beta-catenin – imaging, WNT3A-conditioned medium, mouse C2C12, NPC library, primary screen (AID 1117326; in the data active means nuclear beta-catenin stimulation mostly above about 4.2%, no sharp cut-off; inactive means mostly below about 10%); conditions: stronger effect = higher value
[4] = stimulators of insulin release from INS-1E, primary screen, cell-based, 5 mM glucose, NPC library (AID 1117329;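 active means compound raises insulin release from rat beta cells at 5 mM glucose, no numeric limit stated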); conditions: rat INS-1E insulin secretion, at 10 µM, stronger effect = higher value
[5] = growth inhibition of GSK3B-pretreated HCT116 cells – cell-based, CellTiter-Glo, 0.2 to 20 µM (AID 1117336;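 active means compounds lowering colon cancer cell viability after pretreatment blocking the GSK3B kinase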); conditions: HCT116 viability after GSK3B inhibitor, at 20 µM, stronger effect = higher value
[6] = inhibition of endothelial tube formation, primary screen, imaging, VEGF stimulated, CD31 staining, tube area, NPC library (AID 1117340;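 active means compound that reduces growth-factor-driven endothelial tube area in a mixed cell culture, no cutoff stated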); conditions: VEGF-stimulated ADSC/ECFC co-culture, at 10 µM, stronger effect = higher value
[7] = GLP1 release stimulators, primary, NCI-H716, NPC library (AID 1117341;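 active means compound raises GLP1 secretion from the human gut endocrine cells, with no numeric limit stated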); conditions: NCI-H716 cells, at 10 µM, stronger effect = higher value
[8] = HCT116 colon cancer cell growth inhibition, primary screen, CellTiter-Glo luminescence, NPC library (AID 1117342;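 active means compounds that lower survival of HCT116 colon cancer cells in the luminescence readout, no numeric limit stated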); conditions: at 20 µM (top of the series)
[9] = reduced SW480 viability measured with CellTiter-Glo, NPC library, primary (AID 1117343;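 active means compounds that lower viability of the colon cancer cells in the luminescence readout, with no numeric limit stated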); conditions: CellTiter-Glo luminescence; at 20 µM (top of the series)
[10] = NPC library primary testing for decreased DLD-1 cell viability via CellTiter-Glo (AID 1117346;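 active means compounds that lower survival of DLD-1 colon cancer cells in the luminescence readout, no cutoff given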); conditions: DLD-1 viability, CellTiter-Glo luminescence; at 20 µM (top of the series)
[11] = target: 6-phosphogluconate dehydrogenase, decarboxylating (Homo sapiens) (UniProt P52209); assay: inhibition of human phosphogluconate dehydrogenase – biochemical, recombinant enzyme, NADPH absorbance, primary screen (AID 1159550;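 active means at least 20% inhibition of 6-phosphogluconate dehydrogenase activity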); conditions: recombinant 6PGD, NADPH absorbance 341 nm; at 10 µM; stronger effect = higher value
Chain of 6-phosphogluconate dehydrogenase, decarboxylating (Homo sapiens) (P52209 whole entry, looked up): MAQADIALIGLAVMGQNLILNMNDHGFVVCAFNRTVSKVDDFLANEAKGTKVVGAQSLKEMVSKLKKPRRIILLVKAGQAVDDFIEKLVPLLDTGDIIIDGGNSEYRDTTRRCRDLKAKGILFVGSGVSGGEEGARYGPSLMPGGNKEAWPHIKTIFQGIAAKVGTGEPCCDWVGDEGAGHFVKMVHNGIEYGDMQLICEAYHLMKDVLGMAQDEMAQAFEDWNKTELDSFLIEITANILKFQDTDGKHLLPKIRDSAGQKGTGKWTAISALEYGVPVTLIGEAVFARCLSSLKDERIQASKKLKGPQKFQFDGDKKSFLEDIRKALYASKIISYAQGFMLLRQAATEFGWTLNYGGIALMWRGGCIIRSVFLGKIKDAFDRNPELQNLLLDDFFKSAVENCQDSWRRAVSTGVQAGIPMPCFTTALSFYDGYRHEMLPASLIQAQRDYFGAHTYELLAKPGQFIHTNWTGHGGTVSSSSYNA

[12] = signal quenchers or enhancers, Cy5 substrate/SSB – biochemical, NIH Clinical Collection, E. coli SSB, artefact control for HCV NS3 helicase inhibitor project (AID 743268); conditions: Cy5-oligo bound E. coli SSB, fluorescence interference
[13] = system: Hepatitis C virus NS3 helicase; assay: blockers of NS3h binding to DNA – biochemical, fluorescence polarization, NIH Clinical Collection, primary screen (AID 743270); conditions: NS3 helicase binding to Cy5-dT15 DNA, stronger effect = higher value, concentration not given here
[14] = target: Single-stranded DNA-binding protein (Escherichia coli (strain K12)) (UniProt P0AGE0); assay: SSB-ssDNA binding inhibitors – biochemical, fluorescence polarization, NIH Clinical Collection, counter-screen for HCV NS3 helicase inhibitor project (AID 743271; in the data active means inhibition above about 28%); conditions: E. coli SSB-DNA binding, stronger effect = higher value, concentration not given here
[15] = compounds distorting NS3 helicase fluorescence signal – biochemical, NIH Clinical Collection, artefact control for HCV NS3 helicase inhibitor project (AID 743272); conditions: fluorescence interference counterscreen, HCV NS3 helicase assay; stronger effect = lower value;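 further: HCV NS3 helicase with a Cy5 labelled single stranded DNA probe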
[16] = system: Neuropilin-2 / VEGF-C interaction (human); assay: small molecules blocking Neuropilin-2/VEGF-C interaction – biochemical, microplate binding format, z-score (AID 743281); conditions: microplate NRP2/VEGF-C binding assay; stronger effect = lower value

SMILES | inhibition [1] | fluorescence ratio (interference) [2] | nuclear beta-catenin stimulation ([3]; at 10 µM) | nuclear beta-catenin stimulation ([3]; stimulation, at 2 µM) [%] | insulin secretion stimulation [4] | viability decrease [5] | tube area decrease [6] | GLP1 secretion stimulation [7] | inhibition of viability [8] | viability decrease (inhibition) [9] | viability decrease (inhibition) [10] | inhibition [11] | fluorescence ratio [12] | inhibition [13] | inhibition [14] | fluorescence ratio [15] | z-score [16]
Fc1ccc(C(c2ccc(F)cc2)N2CCN(C/C=C/c3ccccc3)CC2)cc1 | -1% (inactive) | 1 (inactive) | 1.1% (inactive) | -2.5 | 2.65% (inactive) | 108% (active) | 21.4% (inactive) | 0.7% (inactive) | 107% (active) | 125% (active) | 99.7% (active) | 16.5% (inactive) |  |  |  |  | 
CN1CCN(CCCN2c3ccccc3Sc3ccc(Cl)cc32)CC1 | -3% (inactive) | 1 (inactive) | 19.8% (inactive) | 0.2 | 3.6% (inactive) | 13% (inactive) | 47.3% (active) | 17.2% (inactive) | 86% (active) | 137% (active) | 94.4% (active) | 5.8% (inactive) | 0.78 (active) | -1.19% (inactive) | 9.14% (inactive) | 0.71 (active) | 0.742 (inactive)
O=C1NCC2(CCN(CCc3ccccc3)CC2)O1 | -3% (inactive) | 1 (inactive) | 0.4% (inactive) | 1.5 | -0.9% (inactive) | 1.6% (inactive) | 18.6% (inactive) | 0% (inactive) | 8.9% (inactive) | 48% (inactive) | -32.8% (inactive) | 13.7% (inactive) |  |  |  |  | 
CC(C)NNC(=O)c1ccncc1 | -3% (inactive) | 0.9 (inactive) | 2.3% (inactive) | -0.3 | -2.5% (inactive) | -3.15% (inactive) | 5.7% (inactive) | 0.4% (inactive) | 4.9% (inactive) | 34.8% (inactive) | 7.6% (inactive) | -0.838% (inactive) |  |  |  |  | 
C[N+](C)(C)CCOC(N)=O | -1% (inactive) | 0.9 (inactive) | -0.5% (inactive) | 2.3 | -0.5% (inactive) | 1.3% (inactive) | -7.7% (inactive) | 2.2% (inactive) | -2.4% (inactive) | -4.8% (inactive) | -12.5% (inactive) | -13.5% (inactive) |  |  |  |  | 
CN1CCN(CC(=O)N2c3ccccc3C(=O)Nc3cccnc32)CC1 | -1% (inactive) | 1 (inactive) | 1.7% (inactive) | -0.5 | -1.3% (inactive) | -6.7% (inactive) | 7.8% (inactive) | -0.5% (inactive) | -2.2% (inactive) | -14.1% (inactive) | 5.4% (inactive) | 7.85% (inactive) |  |  |  |  | 
CCN(CC)CCNC(=O)c1cc(S(C)(=O)=O)ccc1OC | -3% (inactive) | 0.9 (inactive) | 1.9% (inactive) | 0.2 | 0.1% (inactive) | -23.6% (inactive) | 12% (inactive) | 0.7% (inactive) | 1.13% (inactive) | 10.9% (inactive) | -4.3% (inactive) | -8.37% (inactive) |  |  |  |  | 
Cc1ccccc1N1C(=O)c2cc(S(N)(=O)=O)c(Cl)cc2NC1C (stereo not given) | 1% (inactive) | 1 (inactive) | -0.4% (inactive) | 1.1 | 1.1% (inactive) | -5.6% (inactive) | -5.3% (inactive) | -1.9% (inactive) | 0.8% (inactive) | -18.3% (inactive) | -5.3% (inactive) | -11.8% (inactive) |  |  |  |  | 
CC(C)(Oc1ccc(CCNC(=O)c2ccc(Cl)cc2)cc1)C(=O)O | -2% (inactive) | 1.1 (inactive) | 6.1% (inactive) | 5.1 | 0.4% (inactive) | -10.3% (inactive) | -25.4% (inactive) | -1.3% (inactive) | 4.05% (inactive) | -13.9% (inactive) | -20.8% (inactive) | 4.98% (inactive) |  |  |  |  | 
NC(Cc1ccc(Cl)cc1)C(=O)O (stereo not given) | -3% (inactive) | 1 (inactive) | 1.4% (inactive) | 2.1 | -1.3% (inactive) | -0.7% (inactive) | -8.9% (inactive) | 0.5% (inactive) | -7.8% (inactive) | 13.2% (inactive) | -6.55% (inactive) | 5.29% (inactive) |  |  |  |  | 
CN1Cc2c(N)cccc2C(c2ccccc2)C1 (stereo not given) |  | 1 (inactive) | 3.1% (inactive) | 1.5 | 6.6% (inactive) | -9.2% (inactive) | 3.2% (inactive) | 0.3% (inactive) | 10% (inactive) | 25.6% (inactive) | 4.2% (inactive) | 5.71% (inactive) |  |  |  |  | 
CCCCNc1ccc(C(=O)OCCN(C)C)cc1 | -2% (inactive) | 0.9 (inactive) | 9.2% (inactive) | 3.3 | 0% (inactive) | -26.9% (inactive) | 9.8% (inactive) | 0.3% (inactive) | 18% (inactive) | 47% (inactive) | 3.1% (inactive) | -7.63% (inactive) |  |  |  |  | 
CCOC(=O)C1=C[C@]2(CC)CCCN3CCc4c(n1c1ccccc41)[C@@H]32 | -2% (inactive) | 1 (inactive) | 0.9% (inactive) | -0.3 | -1.7% (inactive) | 14.4% (inactive) | 41% (active) | 2.8% (inactive) | -3.2% (inactive) | 61.3% (active) | 2.25% (inactive) | 13.5% (inactive) |  |  |  |  | 
